Hit rate of the full screen: of about 340,000 compounds, about 8,500 (2.5%) were called active. What follows is part of a selection rich in actives, with near analogues and random picks from the rest. A number with no mark means an inactive call.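 The calls were made as follows: active = melting temperature shift of at least 10% of the positive control shift, at one fixed dose; inactive = the rest.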

This assay relates to Glutamate receptor ionotropic, NMDA 3A (GRIN3A) ligand-binding domain. Nature of the assay: NR3A LBD thermal stabilization by compounds – biophysical, differential scanning fluorimetry, uHTS, primary screen (AID 1259313). Conditions: at 25 µM, hits give high values, 0% = protein alone, 100% = glycine-bound protein. (DSF heats the sample and reads unfolding from a dye or from intrinsic fluorescence.)
In the case of `CCC[C@@H]1C[C@@]1(CCC)[C@@H](NC(=O)c1ccccc1)c1ccc(C(=O)OC)cc1`, the Tm shift relative to glycine control was -0.95%.

For the compound `Cn1cccc1C(=O)N1CCc2ccccc2C1`, the Tm shift relative to glycine control was 38.1% (active).

Turning to `CC(C)CCN1CCN=C1N(C)C`, the Tm shift relative to glycine control is -0.97%.

As to `COC(=O)C1C(=O)NCC1c1ccc(OC)cc1` (configuration not stated), the Tm shift relative to glycine control was -0.83%.

In the case of `O=C(Nn1c(SCc2ccc([N+](=O)[O-])cc2)nc2ccccc2c1=O)c1ccc(F)cc1`, the Tm shift relative to glycine control was 14.8% (active).

In the case of `COC(=O)c1cc(NC(=O)c2cc(C(C)(C)C)nn2Cc2cccc(C)c2)ccc1N1CCOCC1`, the Tm shift relative to glycine control is -0.21%.

As for `O=C(COC(=O)c1ccc(F)cc1)Nc1ccc2c(c1)OCO2`, the Tm shift relative to glycine control was -2.46%.

`COc1ccc(CCNC(=O)COC(=O)c2ccc[nH]c2=O)cc1`: the Tm shift relative to glycine control is -2.27%.

Take `COc1cc(/C=C(\C#N)c2nc3ccccc3[nH]2)ccc1O`: the Tm shift relative to glycine control is 28.5% (active).

On to `CC1(C)C/C(=C(/C#N)C(N)=O)CCO1`, for which the Tm shift relative to glycine control is 1.51%.

`OC(CNCC1CCCO1)Cn1c2ccc(Br)cc2c2cc(Br)ccc21` (configuration not stated): the Tm shift relative to glycine control was -15.9%.

Consider `Cc1c(NC(=S)NC(=O)CCc2ccccc2)c(=O)n(-c2ccccc2)n1C`, for which the Tm shift relative to glycine control was -3.07%.

As to `CC(C)Nc1nnc(SCC(=O)c2c[nH]c3ccccc23)s1`, the Tm shift relative to glycine control was -3.26%.

Take `O=C(COc1ccc(S(=O)(=O)Nc2cccc(C(F)(F)F)c2)cc1)N1CCOCC1`: the Tm shift relative to glycine control is -0.84%.

As for `C#CCOCCOCCOCCNc1nc(N2CCN(C(=O)[C@H](CCC(=O)O)n3cc(CN)nn3)CC2)nc(N2CCN(C(=O)[C@H](CCC(=O)O)n3cc(CN)nn3)CC2)n1`, the Tm shift relative to glycine control was 1.02%.

With `CC(Oc1ccc(Cl)cc1Cl)C(=O)/C=C/N(C)C` (configuration not stated), the Tm shift relative to glycine control is -0.27%.

`Cc1ccc(-n2c(Cc3cccs3)nnc2SCC(=O)OC(C)C)cc1`: the Tm shift relative to glycine control was -1.71%.

As to `Cc1cc(C)cc(OCC(=O)OCC(=O)NC2CCCC2)c1`, the Tm shift relative to glycine control is 1.75%.

In the case of `O=C(CSc1nc2ccc([N+](=O)[O-])cc2[nH]1)c1ccc(Cl)cc1`, the Tm shift relative to glycine control was 18.5% (active).

As for `O=C(C[C@H]1C[C@H](C(=O)N2CCOCC2)[C@@]2(CCC3CCCC3)c3[nH]c4ccc(Cl)cc4c3CCN2C1=O)NCc1ccco1`, the Tm shift relative to glycine control was 3%.

Regarding `C=C(C)C1CC=C(C)/C(=N/NC(=O)CCCNc2cccc(C)c2)C1` (configuration not stated), the Tm shift relative to glycine control is -0.09%.

As for `Clc1cc(-c2ccc(/C=N/n3cnnc3)o2)ccc1Br`, the Tm shift relative to glycine control is -26.7%.

Take `Brc1ccccc1CN1CCC(Cc2ccccc2)CC1`: the Tm shift relative to glycine control was 0.68%.

Take `COc1ccc(NC(=O)/C(N=Nc2cccc(S(=O)(=O)Nc3ccc(SC(F)F)cc3)c2)=C(\C)O)cc1`: the Tm shift relative to glycine control is 28% (active).

Consider `S=C1NC(c2ccccc2)=NCN1c1ccc(Br)cc1`, for which the Tm shift relative to glycine control was -1.51%.

With `C/C(=N/NC(=O)C1COc2ccccc2O1)c1ccco1` (configuration not stated), the Tm shift relative to glycine control is 0.45%.

With `CCCNC(=O)CSc1nc(Cc2ccccc2)nc2ccccc12`, the Tm shift relative to glycine control was -0.71%.

For the compound `C#CCOCCOCCOCCNc1nc(N2CCN(C(=O)Cn3cc(CCO)nn3)CC2)nc(N2CCN(C(=O)Cn3cc(CCCN=C(N)N)nn3)CC2)n1`, the Tm shift relative to glycine control is 0%.

For `O=C(N/N=C/c1ccc(OCc2ccccc2)cc1)c1ccc(O)cc1`, the Tm shift relative to glycine control is 28.3% (active).

In the case of `O=C(Nc1cccc(C(=O)NC2CC2)c1)c1ccc(F)c(S(=O)(=O)N2CCOCC2)c1`, the Tm shift relative to glycine control is 4.42%.

For `COC(=O)CSc1ccc2nnc(CCNS(=O)(=O)c3ccc(C)cc3)n2n1`, the Tm shift relative to glycine control was -0.94%.

`Cc1ccc(C(C(=O)NC2CCCCC2)N(C(=O)c2csnn2)C2CC2)o1` (configuration not stated): the Tm shift relative to glycine control was -0.78%.

As to `CCN(C(=O)COC(=O)c1ccc(COc2ccc3c(C)cc(=O)oc3c2)cc1)C1CCS(=O)(=O)C1` (configuration not stated), the Tm shift relative to glycine control was 2.72%.

Regarding `OCC[C@H]1C[C@H](O)[C@@H](O)[C@]2(CCc3ccccc3O2)O1`, the Tm shift relative to glycine control was 1.78%.

`COc1ccc(Br)cc1/C=N/NC(=O)c1cccc(S(=O)(=O)N2CCOCC2)c1`: the Tm shift relative to glycine control was -9.01%.

On to `CCC(=O)Nc1ccc2nn(-c3ccc(F)cc3)nc2c1`, for which the Tm shift relative to glycine control is -10.1%.

Take `Cc1ccc(C)c(NC(=S)NNC(=S)Nc2ccc(C(C)C)cc2)c1`: the Tm shift relative to glycine control was 12.8% (active).

Take `CCN(C(=O)CSc1nnc(-c2ccc(OC(F)F)cc2)n1N)C1CCS(=O)(=O)C1` (configuration not stated): the Tm shift relative to glycine control was 0.42%.

As to `O=C(Nc1ccc(-c2nnc(-c3ccccc3)o2)cc1)c1ccc(Br)o1`, the Tm shift relative to glycine control was 35.9% (active).

`Cc1nc2cc(NC(=O)Nc3cccc(F)c3)ccc2n1C`: the Tm shift relative to glycine control was -0.72%.

With `Cc1cccc(NC(=O)Nc2cccc(Oc3c(F)c(F)c(F)c(F)c3F)c2)c1`, the Tm shift relative to glycine control was 29.1% (active).

For `C=CCNC(=O)COC(=O)c1ccccc1C(=O)N(C)C1CCCCC1`, the Tm shift relative to glycine control is -0.25%.

For the compound `O=C(NNC(=S)NC(=O)c1cn(-c2ccccc2)nc1-c1ccccc1)c1ccncc1`, the Tm shift relative to glycine control was -4.35%.

For the compound `CCCCn1c(N)c(N(CCOC)C(=O)c2cccc(OCc3ccccc3)c2)c(=O)[nH]c1=O`, the Tm shift relative to glycine control is 1.68%.

On to `COC(=O)C1=C(C)N(C)C(=S)NC1c1ccccc1` (configuration not stated), for which the Tm shift relative to glycine control is 1.46%.

For the compound `COc1ccc(-c2csc3ncnc(N4CCN(S(=O)(=O)c5cccc(F)c5)CC4)c23)cc1`, the Tm shift relative to glycine control is -1.02%.

For `COC(=O)[C@]1(Cc2ccccc2)N[C@H](CN(C)S(=O)(=O)c2ccc(OC(F)(F)F)cc2)[C@@H]2C(=O)N(Cc3ccccc3)C(=O)[C@@H]21`, the Tm shift relative to glycine control is 18.1% (active).
